# Most compounds without a hit are left out; they make up all but 27% or so of the library.
# CYP2C9 act: CYP2C9 (human) activation; P11712; 96,000 tested, 1.4% active; AID 1024; activation factor at 5 µM; recombinant CYP2C9, luciferin-H conversion, luminescence; stronger effect = higher value; factor 1 = untreated enzyme, 0 = blocked;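 active means activation factor of 2 or more for CYP2C9 at a 5 µM dose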;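 further: 0 = sulfaphenazole-blocked wells and 1 = vehicle-only wells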
# Target sequence (P11712 whole entry, looked up): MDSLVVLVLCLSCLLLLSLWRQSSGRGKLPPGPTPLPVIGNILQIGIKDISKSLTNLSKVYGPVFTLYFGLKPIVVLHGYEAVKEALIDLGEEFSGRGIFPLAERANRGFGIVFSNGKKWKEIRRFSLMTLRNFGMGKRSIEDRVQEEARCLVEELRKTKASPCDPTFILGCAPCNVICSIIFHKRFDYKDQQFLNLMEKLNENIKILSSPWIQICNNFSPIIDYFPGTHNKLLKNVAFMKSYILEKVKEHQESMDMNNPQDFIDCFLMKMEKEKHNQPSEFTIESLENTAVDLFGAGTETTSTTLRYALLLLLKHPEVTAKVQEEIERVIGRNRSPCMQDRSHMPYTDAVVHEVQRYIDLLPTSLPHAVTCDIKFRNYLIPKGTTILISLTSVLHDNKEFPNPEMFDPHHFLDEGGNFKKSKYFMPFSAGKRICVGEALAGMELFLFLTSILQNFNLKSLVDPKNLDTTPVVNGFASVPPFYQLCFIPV
# CYP2C9 inhib: inhibitors of human CYP2C9. P11712. CYP2C9 Supersomes, luciferin-H conversion, luminescence. inhibition, % at 5 µM. 96,000 tested, 20% active. AID 777;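 active means blocking of liver enzyme CYP2C9 beyond about 50% at 5 µM, limit read from the data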
# sEH activator: activators of human soluble epoxide hydrolase; purified human sEH enzymatic activity, activator screen; activation, % at 2 µM; 91,000 tested, 0.04% active; in the data active means activation above about 37%
# sEH inh: soluble epoxide hydrolase (human) inhibition | P34913 | recombinant human sEH enzymatic activity assay | inhibition, % at 2 µM | 91,000 tested, 0.34% active | AID 707; in the data active means inhibition above about 80%
# CYP2C19 act: activators of human cytochrome P450 2C19 | activation factor at 5 µM | 96,000 tested, under 10 active | AID 1025 | recombinant CYP2C19, luciferin-H EGE luminescence; stronger effect = higher value; 0 = fully inhibited enzyme, 1 = untreated enzyme | P33261;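 active means activation factor of at least 2 at 5 µM in the primary screen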;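 further: 0 = wells with 2.5 mM tranylcypromine and 1 = vehicle-only wells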
# CYP2C19 inhib: blocks human cytochrome P450 2C19; CYP2C19 Supersomes, luciferin-H EGE luminescence, 30 min; AID 778; P33261; 96,000 tested, 21% active; inhibition, % at 5 µM;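 active means CYP2C19 inhibition above a set limit at 5 µM in the primary screen, cut at about 50% in these data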;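 further: plate controls were negative control wells for no effect and 2.5 mM tranylcypromine positive control for full effect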
# * = called active by the depositor; / = no result shown.
SMILES,CYP2C9 act,CYP2C9 inhib,sEH activator,sEH inh,CYP2C19 act,CYP2C19 inhib
Cc1ccc(C)c(NC(=O)Cn2nc(C)c3ccccc3c2=O)c1,1,1,/,/,0.9,14
COC(=O)CSc1nnc(CNc2ccc(OC)cc2)n1C,1,-4,10,-8,0.4,58*
O=C(Cn1c(=O)oc2cc(S(=O)(=O)N3CCc4ccccc43)ccc21)N1CCCCC1,0.7,30,2,0,0.9,15
O=C(NCc1ccncc1)c1nnc(Cc2c(F)cccc2Cl)o1,0.2,83*,-1,0,0.2,80*
Cc1ccnc(NS(=O)(=O)c2ccc(NS(=O)(=O)Cc3ccccc3)cc2)n1,0.9,5,-8,11,1.1,-6
CC(C)(C)c1ccc(C(=O)Nc2nonc2-c2nc3ccccc3[nH]2)cc1,0.9,10,6,-1,0.9,14
COC(=O)c1ccc(COC(=O)c2ccc(-n3cnnn3)cc2)o1,0.4,64*,-7,6,0.9,14
Nc1cccnc1Sc1cc(Cl)cc(Cl)c1,1.7,-72,0,2,0.5,48
CC(C(=O)N1CCCCC1)N1C(=O)c2ccccc2C1=O (stereo not given),1.1,-11,-1,2,1.1,-10
COc1ccccc1NC(=O)c1cn(C)c(=O)c2cc(OC)c(OC)cc12,0.7,28,/,/,1,1
COC(=O)c1ccc(C(=O)OC)c(NC(=O)CSCc2ccccc2Br)c1,1.1,-6,-8,10,1,1
CC(C)CCN1C(=O)c2ccc(-c3nc4ccccc4c(=O)o3)cc2C1=O,0.7,27,0,2,0.8,15
COc1ccc(NC2CC(=O)NC2=O)cc1 (stereo not given),1,-2,-6,4,1.1,-9
O=S(=O)(c1cccc(C(F)(F)F)c1)N1CCC(c2cc(-c3cccc4ccccc34)n[nH]2)CC1,0.9,9,-14,15,0.9,6
Cc1cc(NC(=O)COC(=O)C(Nc2ccc(C(F)(F)F)cc2Cl)C(C)C)no1 (stereo not given),0.5,52*,-4,4,0.4,57*
C=CCSC1=C(C#N)C(c2ccccc2Cl)CC(=O)N1 (stereo not given),0.5,50,-2,1,0.3,73*
C=CCN1N=C(c2ccc(Cl)s2)CSC1=O,0.6,39,5,-4,0.3,72*
O=S(=O)(NC1CCN(Cc2ccccc2)CC1)c1cccc(S(=O)(=O)N2CCOCC2)c1,0.7,31,5,0,0.5,54*
Cc1cc(C)c(C(=O)COc2cccnc2[N+](=O)[O-])cc1C,0.8,17,-1,3,0.4,63*
Cc1cc2cc(C(c3nnnn3Cc3ccccc3)N3CCc4ccccc43)c(=O)[nH]c2cc1C (stereo not given),0.3,68*,5,-7,0.7,33
Cc1nc(N)sc1N=Nc1ccc(F)cc1,1,-4,-8,10,1,-4
CSCCC(NC(=O)c1ccccc1)C(=O)NCc1ccco1 (stereo not given),0.9,9,-4,4,0.5,45
Cc1cccc2cc(C#N)c(N3CCN(C)CC3)nc12,0.9,9,3,-4,0.8,17
COC(=O)c1ccc(CN(c2ccccn2)S(=O)(=O)c2ccccc2)cc1,0.7,30,-19,19,0.3,70*
O=C(Nc1nc2c(s1)CCCC2)C1CCCN1C(=O)c1cccs1 (stereo not given),0.6,39,-11,10,0.6,42
SMILES,CYP2C9 act,CYP2C9 inhib,sEH activator,sEH inh,CYP2C19 act,CYP2C19 inhib
CCc1nc(-c2ccccc2O)n(-c2ccccc2)n1,0.8,18,9,-5,0.3,74*
CC(C)N(Cc1nc(-c2ccccc2)no1)C(=O)CCCN1C(=O)c2ccccc2C1=O,0.3,67*,-1,6,0.3,67*
COc1cc(C2C(C(C)=O)=C(C)Nc3ncnn32)ccc1O (stereo not given),1.1,-6,-6,6,1.1,-14
CC(C)(C)c1ccc(C(=O)NNc2cc(N3CCCCC3)nc(N3CCCCC3)n2)cc1,0.4,61*,10,-14,0.9,15
CCC(=O)c1ccc(OC(=O)c2ccc(Br)o2)cc1,/,/,2,0,/,/
CCc1ccc(NC2=NC(C(=O)NC3CCCCC3)CC(=O)N2)cc1 (stereo not given),1.2,-24,-1,4,1.2,-17
O=C(NC1CC2CCCC(C1)N2S(=O)(=O)c1ccccc1)C1CCCCC1 (stereo not given),0.4,60*,-34,33,0.7,27
CCOC(=O)Cc1c(C)nc2c(-c3ccc(OC)cc3)c(C)nn2c1C,0.6,40,4,-2,0.8,18
